Assay [1] deals with human Vitamin D Receptor (VDR), VDR (gene 7421) (UniProt P11473). Briefly: ATG_VDR_TRANS: Attagene TRANS-FACTORIAL HepG2 Assay for human Vitamin D Receptor (VDR) (AID 2283022; active means hit-call score of the fitted dose curve at least 0.9, where 1 is the maximum). In short, it runs like this:
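Transactivation by an exogenous VDR-Gal4 chimera in transiently transfected HepG2 cells was measured as reporter transcript level 24 hours after chemical treatment. RT-PCR products were analysed by capillary electrophoresis and fitted in the positive direction relative to DMSO.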

Assay [2] can be described thus: BSK_3C_SRB: Viability Assessment in the BioMAP Diversity Plus: 3C Assay (AID 2283023).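 Further: fitted both ways against DMSO so a hit may be signal rise or drop.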 Particulars: primary human endothelial cells (HUVEC). In short, it runs like this:
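Cytotoxicity readout in parallel HUVEC 3C cultures: after 24 h compound exposure, cells fixed with 10% TCA, stained with 0.1% SRB and read at 560 nm. Gain or loss relative to DMSO fitted.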

Read-out in assay [3]: Matrix Metallopeptidase 1 (MMP1), MMP1 (gene 4312)
Briefly: BSK_BE3C_MMP1: BioMAP Diversity Plus: BE3C Assay for Matrix Metallopeptidase 1 (MMP1) Biomarker Activity (AID 2283024). As to conditions: primary human bronchial epithelial cells; actives raise or lower the signal. An outline of the steps: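 Primary human bronchial epithelial cells were dosed with test chemicals, and MMP1 levels were measured by ELISA 24 h later. Data were fitted bidirectionally against DMSO as the negative control and activity baseline.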

A short description of assay [4]: BSK_3C_Vis: BioMAP Diversity Plus: 3C Assay for Morphology Visualization (AID 2283025).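 Further: fitted both ways so gain or loss versus DMSO counts.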 Particulars: primary human endothelial cells (HUVEC). In short, it runs like this:
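Human umbilical vein endothelial cells in the 3C system were imaged by light microscopy 24 h after chemical dosing to record cell morphology. Activity was fitted bidirectionally against DMSO as negative control and baseline; the endpoint serves as a background control.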

Read-out in assay [5]: Pselectin, SELP (gene 6403)
The experiment in a line: BSK_4H_Pselectin: BioMAP Diversity Plus: 4H Assay for Pselectin Biomarker Activity (AID 2283026). Particulars: primary human endothelial cells (HUVEC); actives raise or lower the signal. An outline of the steps: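 Primary human umbilical vein endothelial cells were exposed to test chemical for 24 h, then cell-surface P-selectin was quantified by ELISA. Activity was fitted bidirectionally against DMSO as negative control and baseline.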

A short description of assay [6]: BSK_4H_SRB: Viability Assessment in the BioMAP Diversity Plus: 4H Assay (AID 2283027).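 Further: cells exposed to compound for 24 h before staining.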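 On AC50: curves fitted both ways versus DMSO so AC50 may be loss or gain.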 As to conditions: primary human endothelial cells (HUVEC). An outline of the steps: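 Absorbance at 560 nm of SRB-stained total protein served as the viability read-out in confluent primary human umbilical vein endothelium 24 h after chemical treatment. Curves were fitted bidirectionally against DMSO as negative control.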

The nature of assay [7]: BSK_BE3C_SRB: Viability Assessment in the BioMAP Diversity Plus: BE3C Assay (AID 2283028).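 On AC50: fitted both ways so AC50 may mark signal gain or loss versus DMSO.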 Particulars: primary human bronchial epithelial cells. An outline of the steps:
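Cytotoxicity read-out: SRB (0.1%) staining of TCA-fixed (10%) human lung bronchial epithelial cells, absorbance 560 nm, 24 h post-dosing. Curves fitted both directions relative to DMSO.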

Read-out in assay [8]: Thrombomodulin, THBD (gene 7056)
Briefly: BSK_3C_Thrombomodulin: BioMAP Diversity Plus: 3C Assay for Thrombomodulin Biomarker Activity (AID 2283029). As to conditions: primary human endothelial cells (HUVEC); actives raise or lower the signal. An outline of the steps:
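Primary human umbilical vein endothelial cells (3C system) were exposed to chemical for 24 h, then thrombomodulin levels were measured by ELISA. Activity was fitted bidirectionally against the DMSO negative control as baseline.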

Read-out in assay [9]: Urokinase-type plasminogen activator receptor (uPAR), PLAUR (gene 5329)
The experiment in a line: BSK_4H_uPAR: BioMAP Diversity Plus: 4H Assay for Urokinase-type plasminogen activator receptor (uPAR) Biomarker Activity (AID 2283030). Particulars: primary human endothelial cells (HUVEC); actives raise or lower the signal. An outline of the steps: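 uPAR level read by ELISA on HUVEC cultures (BioMAP 4H) 24 h post-dosing, analyzed for gain or loss relative to DMSO. Parallel SRB staining assessed overt cytotoxicity.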

Read-out in assay [10]: Vascular endothelial growth factor receptor 2 (Homo sapiens) (UniProt P35968)
Briefly: BSK_4H_VEGFRII: BioMAP Diversity Plus: 4H Assay for Vascular endothelial growth factor receptor 2 (VEGFR2) Biomarker Activity (AID 2283031).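 On AC50: cell-surface VEGFR2 protein level quantified by ELISA.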 As to conditions: primary human endothelial cells (HUVEC); actives raise or lower the signal. In short, it runs like this: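 Measured by ELISA after 24 h of compound treatment: VEGFR2 on primary human umbilical vein endothelial cells, fitted in both directions relative to DMSO. Parallel cultures received SRB staining (560 nm) for overt cytotoxicity.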

Where “and” joins values, the source holds several entries; their conditions need not be identical. Equal values may be shown once. Inconclusive results are not listed. Where a structure was tested more than once in an assay, its records may differ in their call. Calls of active or inactive are those of the source. How the source made its calls, unless noted: active means hit-call score of the fitted dose curve at least 0.9, where 1 is the maximum; inactive means score below 0.9.

The values that follow come from PubChem BioAssay (EPA / NIEHS).

Chain of human Vitamin D Receptor (VDR), VDR (gene 7421) (P11473 whole entry, looked up, the tested form may be a part): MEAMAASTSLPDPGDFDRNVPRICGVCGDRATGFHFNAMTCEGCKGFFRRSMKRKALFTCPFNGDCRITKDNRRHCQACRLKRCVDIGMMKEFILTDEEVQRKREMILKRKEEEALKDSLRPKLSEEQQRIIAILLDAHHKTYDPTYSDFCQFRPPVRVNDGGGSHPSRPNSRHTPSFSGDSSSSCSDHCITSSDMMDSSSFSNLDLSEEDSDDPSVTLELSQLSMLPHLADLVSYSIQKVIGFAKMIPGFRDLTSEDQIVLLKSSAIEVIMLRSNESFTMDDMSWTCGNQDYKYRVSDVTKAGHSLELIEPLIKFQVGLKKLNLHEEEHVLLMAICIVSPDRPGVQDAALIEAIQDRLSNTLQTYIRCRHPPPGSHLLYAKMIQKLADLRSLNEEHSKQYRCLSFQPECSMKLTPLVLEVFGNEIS

For `c1ccc(NNc2ccccc2)cc1`, the result in assay [1], in assay [2], in [3], in assay [4], in [5] and in [6] was inactive. The result in assay [7], in [8], in assay [9] and in assay [10] was inactive.
In the case of `Clc1ccccc1Cl`, the outcome in assay [1], in assay [2], in assay [3], in assay [4], in assay [5] and in assay [6] was inactive. Also, the outcome in assay [7], in assay [8], in assay [9] and in assay [10] was inactive.
As to `Nc1ccc(Cc2ccc(N)cc2)cc1`, the compound was called inactive in [1], in assay [2], in assay [3], in assay [4], in [5] and in assay [6]. Moreover, the result in assay [7], in assay [8], in assay [9] and in assay [10] was inactive.
Turning to `CCOc1cccc(C2(N3CCN(c4ccccc4)CC3)CCC(C)CC2)c1` (configuration not stated), the call in assay [1], in assay [2], in [3], in assay [4], in assay [5] and in assay [6] was inactive. Further, the result in assay [7], in assay [8], in [9] and in [10] was inactive.
Broadly, the AC50 is the concentration at which the activity in the assay is half-maximal. `ClC1=C(Cl)[C@]2(Cl)[C@H]3[C@H]([C@@H]4C=C[C@H]3C4)[C@@]1(Cl)C2(Cl)Cl`: the compound was classed as inactive in [1], in [4], in assay [7] and in [8]. The concentration at half-maximal activity (AC50) in [2] is 26 µM (active); in assay [3] it was 20 µM (active); in assay [5] it was 24.1 µM (active); in assay [6], 33.3 µM (active); in assay [9], 32.3 µM (active); in assay [10], 29.4 µM (active).
For `CCOC(=O)[C@]1(c2ccccc2)Oc2ccccc2[C@@H]1N`, the call in [1], in assay [3], in assay [5], in [6], in assay [7] and in assay [8] was inactive. Also, in [10], the outcome was inactive. Moreover, the AC50 was 24.7 µM (active) in assay [2], 39 µM (active) in assay [4] and 10.3 µM (active) in assay [9].
As to `Nc1ccc([N+](=O)[O-])cc1`, the result in [1], in assay [2], in [3], in assay [4], in assay [5] and in assay [6] was inactive. The outcome in [7], in [8], in assay [9] and in [10] was inactive.
Take `CCC[CH2][Sn]([Cl])([CH2]CCC)[CH2]CCC`: the AC50 in assay [1] is 1.92 µM (active); in assay [2], 0.148 µM (active); in assay [3], 0.148 µM (active); in assay [4], 5.57 µM (active); in [5], 0.148 µM (active); in assay [6] it was 0.148 µM (active). Besides, the AC50 in assay [7] was 0.148 µM (active); in assay [8], 0.486 µM (active); in [9] it was 0.148 µM (active).
As to `CC(C)(OOC(C)(C)c1ccccc1)c1ccccc1`, the compound was called inactive in assay [1], in assay [7], in assay [8] and in [9]. The AC50 in assay [2] is 36.5 µM (active); in assay [3] it was 11.4 µM (active); in assay [4] it was 37.5 µM (active); in assay [5], 35.9 µM (active); in [6], 32.3 µM (active); in assay [10] it was 37.3 µM (active).
`[Cl-].[Cl-].[Hg+2]`: the result in [1], in [8] and in assay [10] was inactive. The half-maximal activity concentration (AC50) in [2] was 30.3 µM (active); in assay [3], 31.4 µM (active); in assay [4], 37.5 µM (active); in assay [5], 33 µM (active); in assay [6], 20 µM (active); in assay [7] it was 34.7 µM (active). In addition, the AC50 in assay [9] is 30 µM (active).
As for `CC(O)CCO` (configuration not stated), the result in [1], in [2], in assay [3], in assay [4], in assay [5] and in assay [6] was inactive. The outcome in [7], in assay [8], in [9] and in assay [10] was inactive.
With `OCCCBr`, the call in [1], in assay [2], in assay [3], in [4], in assay [5] and in [6] was inactive. In addition, the result in [7], in assay [8], in assay [9] and in [10] was inactive.
Take `Cc1cc(N=Nc2ccccc2C)ccc1N`: the result in [1], in assay [3], in assay [7] and in assay [10] was inactive. Besides, the AC50 is 11.1 µM (active) in [2]; 39 µM (active) in [4]; 29.1 µM (active) in assay [5]; 5.17 µM (active) in assay [6]; 3 µM (active) in assay [8]; 1.95 µM (active) in [9].
As to `COC(=O)c1ccccc1N`, the call in [1], in assay [2], in [3], in assay [4], in [5] and in assay [6] was inactive. Further, the outcome in assay [7], in assay [8], in assay [9] and in [10] was inactive.
`CNC(=O)Oc1cccc2c1OC(C)(C)C2`: the compound was called inactive in assay [1], in [2], in assay [3], in assay [4], in [5] and in assay [6]. Moreover, the result in [7], in assay [8], in [9] and in assay [10] was inactive.
On to `CO[C@@H]1[C@H](OC(=O)NC(=O)CCl)CC[C@]2(CO2)[C@H]1[C@@]1(C)O[C@@H]1CC=C(C)C`, for which the outcome in [1], in assay [2], in [3], in assay [4], in assay [6] and in assay [7] was inactive. The outcome in assay [8], in [9] and in assay [10] was inactive. In assay [5], the half-maximal activity concentration (AC50) was 2.09 µM (active).
For the compound `CCNS(=O)(=O)C(F)(F)C(F)(F)C(F)(F)C(F)(F)C(F)(F)C(F)(F)C(F)(F)C(F)(F)F`, the outcome in [1], in assay [2], in [4], in assay [5], in [6] and in [7] was inactive. The outcome in assay [8], in assay [9] and in assay [10] was inactive. Besides, the AC50 is 43.4 µM (active) and 44.3 µM (active) in [2]; 30 µM (active) and 43.4 µM (active) in assay [5]; 45.1 µM (active) and 47.3 µM (active) in assay [6]; 49.7 µM (active) and 50.3 µM (active) in assay [7].
Turning to `O=C(N[C@H](c1ccccc1)[C@@H]1CN2CCC1CC2)c1c(Cl)ccc(C(F)(F)F)c1Cl`, the compound was classed as inactive in assay [1], in assay [5], in assay [6] and in assay [10]. Also, the half-maximal activity concentration (AC50) in [2] is 29.7 µM (active); in assay [3] it was 44.2 µM (active); in assay [4], 14.5 µM (active); in [7], 27.4 µM (active); in [8] it was 29.7 µM (active); in assay [9], 17.3 µM (active).
Regarding `Nc1ccc(Cl)cc1N`, the compound was called inactive in [1], in assay [2], in assay [4], in assay [6], in assay [7] and in [9]. The result in assay [10] was inactive. In addition, the AC50 was 1.69 µM (active) in assay [3], 1.11 µM (active) in assay [5] and 0.785 µM (active) in [8].
